From PubChem BioAssay (NCATS)
Where “and” joins values, the source holds several entries; their conditions need not be identical. Equal values may be shown once. Results filed as inconclusive are left out. Where a call stands in place of a potency, no number is given. Calls of active or inactive are those of the source. Unless noted, calls follow the shape of the dose curve; as a rule, active = well fitted curve in the direction sought with a large enough effect; inconclusive = small, poorly fitted or top-dose-only effect, or another doubt; inactive = no such curve, though single readings can be large; an effect the other way counts as inactive or inconclusive.

Columns and labels:
[1] = molecular target: Thioredoxin reductase 1, cytoplasmic (Rattus norvegicus) (UniProt O89049); assay: qHTS Assay for Inhibitors of Mammalian Selenoprotein Thioredoxin Reductase 1 (TrxR1) (AID 488773); settings: Potency: inhibition;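 also: drop in NADPH fluorescence over an 8 min run after selenite addition; series mostly up to about 57 µM; nearly all actives have a fitted effect of over 40% in size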
Method in brief: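 Steps: enzyme (90 nM) plus NADPH (400 uM final), 5 min at ~22 deg C; compound added, 15 min; selenite (400 uM final) added; fluorescence followed for 8 min. Concentration-response curves derived from the normalized delta values.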

[2] = molecular target: Flap endonuclease 1 (Homo sapiens) (UniProt P39748); assay: qHTS Validation Assay for the Inhibitors of Human Flap endonuclease 1 (FEN1) (AID 488816)
Method in brief: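 Human FEN1 (10 nM) preincubated 15 min at room temperature with compounds, then flap DNA substrate added at 50 nM final. Fluorescence read at 0 and 15 min; concentration-response fitted with four-parameter Hill equation.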

[3] = molecular target: Chromobox protein homolog 1 (Homo sapiens) (UniProt P83916); assay: qHTS Validation Assay for Inhibitors of HP1-beta Chromodomain Interactions with Methylated Histone Tails (AID 488953); also: nearly all actives have a fitted effect of over 50% in size; also: potency is read from the fitted curve at half-maximal effect
Method in brief: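 HP1-beta (50 nM) was preincubated 30 min at room temperature with biotinylated H3(1-18)K9me3 peptide (50 nM) in PBS pH 7.4, 0.01% Tween-20, then with compounds 30 min. AlphaScreen signal was read after streptavidin donor/nickel chelate acceptor beads (10 ug/mL final).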

[4] = molecular target: Methanococcus maripaludis chaperonin (MmCpn) (UniProt Q6LX38); assay: High-Throughput Screening for Modulators of Cytosolic Chaperonin Activity: MmCpn Primary Screen (AID 488978)
Method in brief: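 HTRF readout (320 nm excitation, 590/665 nm emission) of ADP generated by 50 nM MmCpn hydrolysing 30 uM ATP during 10 min at 37C; compound preincubated 5 min RT.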

[5] = molecular target: Transient receptor potential cation channel subfamily V member 1 (Homo sapiens) (UniProt Q8NER1); assay: HTS Assay for Compounds that Act as Enhancers of the Vanilloid Receptor 1 (AID 488979)
Method in brief: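 TRPV1 cells loaded with Fluo-8 calcium dye; compound added and Ca2+ signal (ex 480/em 520 nm) followed 3 min, then capsaicin at EC20 added and read 2 more min to detect enhancement.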

[6] = molecular target: Thyrotropin receptor (Homo sapiens) (UniProt P16473); assay: qHTS Assay for Antagonists of the Thyroid Stimulating Hormone Receptor (AID 488980); also: series mostly up to about 58 µM
Method in brief: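 Inhibition of TSH-stimulated cAMP accumulation was quantified by homogeneous time-resolved FRET in TSHR-transfected HEK293 cells. Agonist: TSH, 4 nM final (EC80).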

[7] = molecular target: D(1A) dopamine receptor (Homo sapiens) (UniProt P21728); assay: HTS Assay for Allosteric Agonists of the Human D1 Dopamine Receptor: Primary Screen for Agonists (AID 488981)
Method in brief: (§1)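 Tetracycline-induced HEK293 Trex D1 cells with forced coupling to calcium, loaded with no-wash calcium dye; kinetic fluorescence read 180 s after compound addition for agonism, then a further 180 s after an EC20 dopamine challenge for potentiation.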

[8] = molecular target: D(1A) dopamine receptor (Homo sapiens) (UniProt P21728); assay: HTS Assay for Allosteric Agonists of the Human D1 Dopamine Receptor: Primary Screen for Antagonists (AID 488983);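 also: calcium flux response to an EC80 dopamine challenge measured with no-wash dye; nearly all actives have a fitted effect of over 65% in size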; also: potency is read from the fitted curve at half-maximal effect
Method in brief: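 Tetracycline-induced HEK293 T-REx cells expressing force-coupled D1 were plated overnight at 30 C, dye-loaded for calcium, and read kinetically. Compounds were pinned in, then an EC80 dopamine challenge followed after 180 s to reveal antagonism.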

[9] = Validation screen for small molecules that induce genotoxicity in human embryonic kidney (HEK293T) cells expressing luciferase-tagged ELG1 (AID 493106)
Method in brief: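 HEK293T cells expressing luciferase-tagged ELG1 were exposed to compound or DMSO vehicle for 16 hr at 37 °C, 5% CO2. Genotoxic stress raises ELG1 levels, so increased luciferase signal after ONE-Glo addition and 30 min at room temperature marks hits.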

[10] = molecular target: Thyrotropin-releasing hormone receptor (Homo sapiens) (UniProt P34981); assay: qHTS for Small Molecule Agonists and Allosteric Enhancers of Human TRH Receptor: Validation Screen for Agonists (AID 493127;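 active = calcium activation more than 3 SD above the typical response in the agonist read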;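 also: intracellular calcium rise by fluo-8 fluorescence before TRH EC20 addition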); settings: TRH receptor agonist cell assay; at 2 µM; stronger effect = higher value
Method in brief: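 TRHR-expressing cells were plated overnight in serum-containing medium, then loaded with fluo-8 calcium dye at room temperature for 30 min–1.5 h. After a 10 s baseline, compound was pin-transferred and calcium fluorescence (ex 480/em 530) read kinetically for agonist response.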

[11] = Nrf2 qHTS screen for inhibitors: Validation (AID 493153; active = well fitted inhibition curve with a large enough effect in the main read-out, with a control signal flat, not every such curve was filed as active); settings: viability change: measured here: cytotoxicity max response
Method in brief: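 A549 cells carrying an ARE-driven firefly luciferase reporter, in 5% FBS OPTI-MEM, were treated with compounds in concentration-response for 18-24 h at 37°C. Viability was read by CellTiter-Fluor fluorescence, then Nrf2 activity by luciferase luminescence.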

[12] = qHTS for Inhibitors of Cell Surface uPA Generation: Validation Assay (AID 493164);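 also: RAW 264.7 macrophage cells exposed to compound for 18 h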
Method in brief: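 RAW 264.7, 4000 cells/well, o/n plating; cpd 7-pt 1:5 dilution 2.45 nM–38.3 uM final; 18 h, 37 C/5% CO2; ATP-Lite, 5 s luminescence exposure.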

[13] = molecular target: Galactokinase (Homo sapiens) (UniProt P51570); assay: qHTS Validation Assay for Inhibitors of Human Galactokinase (GALK) (AID 493189)
Method in brief: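 Enzyme activity is inferred from ATP consumption: human GALK phosphorylates galactose (100 uM) using 35 uM ATP for 1 h at room temperature, and luciferase-based Kinase-Glo Plus reports unconsumed ATP.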

[14] = Validation screen for small molecules that induce DNA re-replication in SW480 colon adenocarcinoma cells (AID 504364)
Method in brief: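 SW480 cells seeded at 250 per well were exposed to compound or DMSO for 48 hr at 37 C, 5% CO2, then stained with Hoechst for 40 min. DNA content per nucleus was imaged (405 nm ex, 500-530 nm em).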

[15] = molecular target: Peptidyl-prolyl cis-trans isomerase NIMA-interacting 1 (Homo sapiens) (UniProt Q13526); assay: qHTS Validation Assay to Find Inhibitors of Pin1 (AID 504536; active = well fitted inhibition curve with a large enough effect in the polarisation, with a control signal flat, not every such curve was filed as active; the % refers to the polarisation)
Method in brief: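 Fluorescence polarization competition: compounds (titration) displace HiFluor-488-labeled Pin1-1b peptide from Pin1 (0.3 uM final) in pH 7.5 HEPES buffer with DTT, 10 min at room temperature; %Activity normalized to no-enzyme wells, curves fitted.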

[16] = molecular target: D(1A) dopamine receptor (Homo sapiens) (UniProt P21728); assay: HTS Assay for Allosteric Agonists of the Human D1 Dopamine Receptor: Primary Screen for Potentiators (AID 488982)
Method in brief: as §1

[17] = molecular target: ATPase family AAA domain-containing protein 5 (Homo sapiens) (UniProt Q96QE3); assay: Validation screen for small molecules that inhibit ELG1-dependent DNA repair in human embryonic kidney (HEK293T) cells expressing luciferase-tagged ELG1 (AID 493107);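 also: cells co-treated with the DNA-damaging agent 5-fluorouridine alongside compound; series mostly up to about 46 µM; inhibitors lower the ELG1-luciferase luminescence signal; nearly all actives have a fitted effect of over 70% in size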
Method in brief: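 HEK293T cells expressing luciferase-tagged ELG1 were co-treated with 5-fluorouridine and compound or DMSO for 16 hr at 37 °C, 5% CO2. Luciferase activity was then read with ONE-Glo after 30 min at room temperature; suppressed signal indicates blocked ELG1 function.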

[18] = molecular target: M-phase phosphoprotein 8 (Homo sapiens) (UniProt Q99549); assay: qHTS Validation Assay for Inhibitors for MPP8 Chromodomain Interactions with Methylated Histone Tails (AID 488949);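 also: 50 nM MPP8 with 50 nM peptide preformed then compounds added for 30 min; AlphaScreen signal from MPP8 chromodomain bound to biotinylated H3K9me3 peptide; top concentration of the series differs between compounds; nearly all actives have a fitted effect of over 55% in size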
Method in brief: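 Chemiluminescent proximity assay: histidine-tag capture via nickel acceptor beads, biotin peptide via streptavidin donor beads. Protein and peptide each at 50 nM, pH 7.4, with 30 min incubations at room temperature for complex formation, compound exposure and bead binding.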

[19] = molecular target: ATP-dependent 6-phosphofructokinase (Trypanosoma brucei brucei) (UniProt O15648); assay: qHTS Assay to Find Inhibitors of T. brucei phosphofructokinase: hit validation (AID 492961); also: series mostly up to about 51 µM
Method in brief: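 Luminescence from ADP-Glo reports ADP generated as T. brucei PFK (1.25 nM) phosphorylates 0.5 mM fructose-6-phosphate using 0.1 mM ATP. Reactions ran 45 min at room temperature, pH 8.0.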

Methanococcus maripaludis chaperonin (MmCpn), sequence (Q6LX38 1-543): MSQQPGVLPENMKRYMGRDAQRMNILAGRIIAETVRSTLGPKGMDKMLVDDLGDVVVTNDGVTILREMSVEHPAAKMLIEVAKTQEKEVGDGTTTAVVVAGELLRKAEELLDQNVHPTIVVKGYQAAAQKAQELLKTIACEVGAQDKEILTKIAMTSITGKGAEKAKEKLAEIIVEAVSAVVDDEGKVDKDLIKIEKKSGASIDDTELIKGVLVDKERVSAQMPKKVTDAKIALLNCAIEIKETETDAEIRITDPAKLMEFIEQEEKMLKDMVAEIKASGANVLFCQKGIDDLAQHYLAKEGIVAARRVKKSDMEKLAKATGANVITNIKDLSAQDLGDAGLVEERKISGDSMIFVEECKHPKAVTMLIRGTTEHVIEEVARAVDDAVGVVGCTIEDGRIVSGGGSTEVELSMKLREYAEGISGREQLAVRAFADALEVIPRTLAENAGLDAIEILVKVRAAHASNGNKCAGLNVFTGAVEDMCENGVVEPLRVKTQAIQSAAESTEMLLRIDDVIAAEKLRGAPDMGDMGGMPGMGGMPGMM
Thyrotropin-releasing hormone receptor (Homo sapiens), sequence (P34981 whole entry, looked up): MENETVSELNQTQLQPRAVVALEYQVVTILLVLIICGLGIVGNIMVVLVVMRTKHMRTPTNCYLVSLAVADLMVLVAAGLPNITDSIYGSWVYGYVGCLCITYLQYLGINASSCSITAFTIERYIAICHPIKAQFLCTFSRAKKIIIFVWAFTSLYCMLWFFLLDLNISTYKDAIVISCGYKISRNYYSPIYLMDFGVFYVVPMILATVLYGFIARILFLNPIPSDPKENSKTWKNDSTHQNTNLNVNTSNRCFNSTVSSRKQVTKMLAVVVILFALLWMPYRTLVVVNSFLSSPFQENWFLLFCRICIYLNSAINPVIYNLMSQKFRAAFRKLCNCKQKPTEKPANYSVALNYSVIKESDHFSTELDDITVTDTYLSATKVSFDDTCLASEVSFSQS
Chromobox protein homolog 1 (Homo sapiens), sequence (P83916 whole entry, looked up): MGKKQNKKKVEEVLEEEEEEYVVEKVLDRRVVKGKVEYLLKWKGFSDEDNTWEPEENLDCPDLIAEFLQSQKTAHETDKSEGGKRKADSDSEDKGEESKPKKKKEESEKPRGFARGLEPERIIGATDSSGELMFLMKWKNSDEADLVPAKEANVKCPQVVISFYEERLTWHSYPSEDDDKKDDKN
Peptidyl-prolyl cis-trans isomerase NIMA-interacting 1 (Homo sapiens), sequence (Q13526 whole entry, looked up): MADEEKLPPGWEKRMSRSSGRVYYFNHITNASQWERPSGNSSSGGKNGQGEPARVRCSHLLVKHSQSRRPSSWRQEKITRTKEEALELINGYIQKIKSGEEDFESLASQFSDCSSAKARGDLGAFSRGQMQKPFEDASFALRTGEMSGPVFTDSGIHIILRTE
D(1A) dopamine receptor (Homo sapiens), sequence (P21728 whole entry, looked up): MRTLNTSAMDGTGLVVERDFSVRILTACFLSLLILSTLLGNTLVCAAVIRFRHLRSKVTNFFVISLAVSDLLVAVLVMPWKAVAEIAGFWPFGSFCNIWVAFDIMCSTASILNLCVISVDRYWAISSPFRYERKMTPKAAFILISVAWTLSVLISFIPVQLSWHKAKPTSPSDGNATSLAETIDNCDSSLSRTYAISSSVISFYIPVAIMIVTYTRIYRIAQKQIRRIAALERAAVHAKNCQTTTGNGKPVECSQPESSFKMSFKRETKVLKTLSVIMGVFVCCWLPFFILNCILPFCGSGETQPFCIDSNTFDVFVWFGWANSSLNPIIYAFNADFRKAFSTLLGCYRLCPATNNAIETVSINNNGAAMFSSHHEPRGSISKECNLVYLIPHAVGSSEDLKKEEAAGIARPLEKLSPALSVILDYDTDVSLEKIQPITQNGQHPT
Galactokinase (Homo sapiens), sequence (P51570 whole entry, looked up): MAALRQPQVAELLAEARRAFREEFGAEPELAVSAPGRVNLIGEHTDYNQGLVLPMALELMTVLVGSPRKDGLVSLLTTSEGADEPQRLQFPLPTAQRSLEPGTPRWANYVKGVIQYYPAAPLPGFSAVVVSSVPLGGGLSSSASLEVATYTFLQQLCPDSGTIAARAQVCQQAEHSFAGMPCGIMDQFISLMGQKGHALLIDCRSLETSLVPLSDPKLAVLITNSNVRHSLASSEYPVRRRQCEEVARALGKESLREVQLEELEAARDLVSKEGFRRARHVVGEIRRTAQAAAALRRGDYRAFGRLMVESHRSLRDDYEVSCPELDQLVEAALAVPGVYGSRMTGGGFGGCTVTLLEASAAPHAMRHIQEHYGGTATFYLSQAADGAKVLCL
Thioredoxin reductase 1, cytoplasmic (Rattus norvegicus), sequence (O89049 whole entry, looked up): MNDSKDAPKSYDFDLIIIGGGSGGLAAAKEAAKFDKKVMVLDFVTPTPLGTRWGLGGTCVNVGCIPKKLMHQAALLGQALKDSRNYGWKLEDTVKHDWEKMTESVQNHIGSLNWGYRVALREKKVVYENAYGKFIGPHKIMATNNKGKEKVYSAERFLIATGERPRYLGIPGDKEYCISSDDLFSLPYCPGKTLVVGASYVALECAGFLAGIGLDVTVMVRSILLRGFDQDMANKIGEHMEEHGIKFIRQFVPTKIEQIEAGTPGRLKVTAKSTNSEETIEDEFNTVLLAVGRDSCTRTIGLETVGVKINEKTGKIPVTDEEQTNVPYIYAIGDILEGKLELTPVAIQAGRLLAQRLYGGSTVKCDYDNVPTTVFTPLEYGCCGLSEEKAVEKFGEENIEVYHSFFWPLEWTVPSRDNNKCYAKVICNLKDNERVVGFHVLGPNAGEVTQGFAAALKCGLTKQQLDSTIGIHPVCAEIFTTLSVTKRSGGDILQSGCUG
M-phase phosphoprotein 8 (Homo sapiens), sequence (Q99549 whole entry, looked up): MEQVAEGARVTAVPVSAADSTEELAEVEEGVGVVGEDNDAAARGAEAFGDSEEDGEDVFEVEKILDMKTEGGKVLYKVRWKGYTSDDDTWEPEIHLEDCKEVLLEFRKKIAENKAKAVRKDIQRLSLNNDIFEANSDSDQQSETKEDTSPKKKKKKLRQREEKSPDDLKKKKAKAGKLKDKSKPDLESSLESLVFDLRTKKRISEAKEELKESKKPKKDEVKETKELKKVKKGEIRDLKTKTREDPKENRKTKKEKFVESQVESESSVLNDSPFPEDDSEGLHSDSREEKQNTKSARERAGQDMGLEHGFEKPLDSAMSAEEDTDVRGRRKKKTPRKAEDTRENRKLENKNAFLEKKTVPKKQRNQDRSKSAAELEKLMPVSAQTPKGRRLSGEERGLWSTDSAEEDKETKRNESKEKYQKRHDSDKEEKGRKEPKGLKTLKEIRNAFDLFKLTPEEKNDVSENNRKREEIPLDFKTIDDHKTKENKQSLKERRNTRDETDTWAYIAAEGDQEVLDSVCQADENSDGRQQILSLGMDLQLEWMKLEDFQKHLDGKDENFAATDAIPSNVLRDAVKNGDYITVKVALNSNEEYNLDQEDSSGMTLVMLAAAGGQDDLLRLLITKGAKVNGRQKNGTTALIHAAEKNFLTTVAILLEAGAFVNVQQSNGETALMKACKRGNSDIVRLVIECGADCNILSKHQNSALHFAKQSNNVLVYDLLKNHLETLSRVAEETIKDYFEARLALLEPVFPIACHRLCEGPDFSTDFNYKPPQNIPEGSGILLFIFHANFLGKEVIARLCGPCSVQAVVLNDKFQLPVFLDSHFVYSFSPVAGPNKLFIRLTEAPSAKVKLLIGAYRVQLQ
Flap endonuclease 1 (Homo sapiens), sequence (P39748 whole entry, looked up): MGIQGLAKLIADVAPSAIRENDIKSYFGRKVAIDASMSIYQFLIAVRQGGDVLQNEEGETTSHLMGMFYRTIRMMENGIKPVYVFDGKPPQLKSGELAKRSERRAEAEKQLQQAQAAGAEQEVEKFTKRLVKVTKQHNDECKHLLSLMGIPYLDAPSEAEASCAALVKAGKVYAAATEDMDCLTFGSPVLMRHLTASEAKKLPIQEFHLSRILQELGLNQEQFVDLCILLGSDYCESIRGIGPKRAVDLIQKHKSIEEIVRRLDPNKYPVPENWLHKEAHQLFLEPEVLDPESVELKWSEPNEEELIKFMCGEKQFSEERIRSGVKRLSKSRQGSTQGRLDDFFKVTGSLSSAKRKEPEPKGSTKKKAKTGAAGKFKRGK
Thyrotropin receptor (Homo sapiens), sequence (P16473 whole entry, looked up): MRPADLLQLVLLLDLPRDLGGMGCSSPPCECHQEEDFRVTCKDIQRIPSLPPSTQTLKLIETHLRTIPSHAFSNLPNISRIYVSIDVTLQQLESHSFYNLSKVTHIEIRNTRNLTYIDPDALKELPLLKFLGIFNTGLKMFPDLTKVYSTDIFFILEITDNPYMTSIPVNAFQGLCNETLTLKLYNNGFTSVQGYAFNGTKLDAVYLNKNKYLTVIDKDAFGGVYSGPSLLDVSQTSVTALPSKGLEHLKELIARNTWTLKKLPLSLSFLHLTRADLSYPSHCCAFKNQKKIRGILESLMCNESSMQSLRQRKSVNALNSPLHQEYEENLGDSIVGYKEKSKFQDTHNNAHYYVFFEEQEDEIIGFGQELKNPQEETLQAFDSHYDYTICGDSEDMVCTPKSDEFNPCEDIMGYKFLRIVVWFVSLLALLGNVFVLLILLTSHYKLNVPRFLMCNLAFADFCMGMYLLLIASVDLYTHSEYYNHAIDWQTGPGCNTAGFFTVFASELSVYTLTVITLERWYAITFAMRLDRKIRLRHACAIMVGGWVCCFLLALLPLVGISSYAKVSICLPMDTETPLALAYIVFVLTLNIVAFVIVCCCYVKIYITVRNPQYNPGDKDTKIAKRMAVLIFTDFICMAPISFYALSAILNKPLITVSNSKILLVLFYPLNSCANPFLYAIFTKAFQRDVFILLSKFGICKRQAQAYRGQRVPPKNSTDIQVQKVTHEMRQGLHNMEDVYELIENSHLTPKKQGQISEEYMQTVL

SMILES | Potency [1] | Potency [2] | Potency [3] | outcome [4] | outcome [5] | outcome [6] | Potency [7] | Potency [8] | outcome [9] | activation [10] | outcome [11] | viability change [11] | outcome [12] | outcome [13] | outcome [14] | outcome [15] | outcome [16] | Potency [17] | Potency [18] | Potency [19]
NCCc1c[nH]c2ccccc12 | inactive | inactive | inactive | inactive | inactive | inactive | inactive | inactive | inactive | -0.438% (inactive) | inactive | -0.0651% | inactive | inactive | inactive | inactive | – | – | – | –
C#CCOC(=O)C1=CCCN(C)C1 | inactive | inactive | inactive | inactive | inactive | inactive | inactive | inactive | inactive | 3.19% (inactive) | inactive | -2.85% | inactive | inactive | inactive | inactive | inactive | inactive | – | –
NCCc1c[nH]c2ccc(O)cc12 | inactive | inactive | inactive | inactive | inactive | inactive | inactive | inactive | inactive | 1.44% (inactive) | inactive | 0.321% | inactive | inactive | inactive | inactive | inactive | – | inactive | –
C[C@]12CCC3C(CC[C@H]4C[C@H](O)CC[C@]34C)C1CC[C@@H]2C(=O)CO (stereo not given in full) | inactive | inactive | inactive | inactive | inactive | inactive | inactive | inactive | inactive | 1.56% (inactive) | – | – | inactive | inactive | inactive | inactive | inactive | – | – | –
Cc1c(C(=O)c2cccc3ccccc23)c2cccc3c2n1[C@H](CN1CCOCC1)CO3 | inactive | inactive | 6 nM (active) | – | inactive | inactive | inactive | inactive | inactive | -3.25% (inactive) | – | – | – | inactive | inactive | – | – | – | inactive | –
CCCN(CCC)[C@@H]1CCc2ccc(O)cc2C1 | inactive | inactive | inactive | inactive | inactive | inactive | inactive | 10000 nM (active) | inactive | 0.938% (inactive) | inactive | 2.19% | inactive | inactive | inactive | inactive | inactive | – | – | –
CC(C)NC(C)Cc1ccc(I)cc1 (stereo not given) | inactive | inactive | inactive | inactive | – | inactive | inactive | inactive | inactive | 2.38% (inactive) | inactive | 2.82% | inactive | inactive | inactive | inactive | inactive | – | – | inactive
O=C(Cc1ccc(Cl)c(Cl)c1)N1CCCCC1CN1CCCC1 (stereo not given) | inactive | inactive | inactive | inactive | inactive | inactive | inactive | inactive | inactive | 1.12% (inactive) | inactive | 7.56% | inactive | inactive | inactive | inactive | inactive | inactive | – | –
C[N+]1(C)C2CCC1CC(OC(=O)C(CO)c1ccccc1)C2 (stereo not given) | inactive | inactive | inactive | inactive | inactive | inactive | inactive | inactive | inactive | – | inactive | 9.4% and 1.15% | inactive | inactive | inactive | inactive | inactive | – | – | –
Cn1cnc(CCN)c1 | inactive | inactive | inactive | inactive | inactive | inactive | inactive | inactive | inactive | 0.562% (inactive) | inactive | -10.2% | inactive | inactive | inactive | inactive | inactive | – | – | –
C[C@]12N[C@H](Cc3ccccc31)c1ccccc12 | inactive | inactive | 7.5 nM (active) | inactive | inactive | inactive | inactive | inactive | inactive | – | inactive | 0.285% | inactive | inactive | inactive | inactive | inactive | – | – | –
NC(N)=NOCCC(N)C(=O)O (stereo not given) | inactive | inactive | inactive | inactive | inactive | inactive | inactive | inactive | inactive | 0.375% (inactive) | inactive | 0.756% | inactive | inactive | inactive | inactive | inactive | – | – | –
COc1cc(C(O)CN)ccc1O (stereo not given) | inactive | inactive | inactive | inactive | inactive | inactive | inactive | inactive | inactive | 0.375% (inactive) | inactive | -5.73% | inactive | inactive | inactive | inactive | inactive | – | – | –
C[C@@H](N)Cc1cnc[nH]1 | inactive | inactive | inactive | inactive | inactive | inactive | inactive | inactive | inactive | 1.12% (inactive) | – | – | inactive | inactive | inactive | inactive | inactive | – | – | –
Clc1cnc(Oc2ccc(Oc3ncc(Cl)cc3Cl)cc2)c(Cl)c1 | inactive | inactive | inactive | inactive | inactive | inactive | inactive | inactive | inactive | – | inactive | 3.25% | inactive | inactive | inactive | inactive | inactive | – | – | –
